According to PubChem BioAssay (Tox21):
Results filed as inconclusive are left out. Activity calls are given as the source filed them. Unless noted, the call rests on the fitted dose curve; in most records, active means well fitted curve in the direction sought with a large enough effect in the repeat runs; inconclusive means weak or mixed curves; inactive means no such curve, though single readings can be large; an effect the other way counts as inactive or inconclusive.

Columns and labels:
[1] = target: Retinoic acid receptor RXR-alpha (Homo sapiens) (UniProt P19793); test: qHTS assay to identify small molecule agonists of the RXR signaling pathway (AID 1159527; calls by dose curve; further: nearly all actives have a fitted effect of over 35% in size)
How it was run: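 Compounds in DMSO were added to RXR-alpha-UAS-bla HEK 293T cells kept in 2% charcoal-stripped serum, and incubated 16 hr at 37 C with 5% CO2. Reporter signal came from a 2 hr B/G FRET substrate step.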

[2] = qHTS assay to identify small molecule agonists of the RXR signaling pathway - cell viability counter screen (AID 1159529);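 further: HEK 293T cells carrying an RXR-alpha UAS beta-lactamase reporter; series mostly up to about 77 µM; nearly all actives have a fitted effect of over 50% in size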
How it was run: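 Counter screen: CellTiter-Glo luminescence. Cells: RXR-alpha-UAS-bla HEK 293T. Medium: 2% charcoal-stripped FBS. Treatment: 16 h, 37 C. Reagent incubation: 30 min, RT.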

[3] = qHTS assay to identify small molecule antagonists of the retinoid acid receptor (RAR) signaling pathway - cell viability counter screen (AID 1159551); further: nearly all actives have a fitted effect of over 35% in size
How it was run: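 Measured by luminescent ATP detection, viability reflects C3RL4 cells treated 6 h at 37 C with test chemicals in the presence of 1 uM (final) retinol.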

[4] = qHTS assay to identify small molecule agonists of the retinoic acid receptor (RAR) signaling pathway (AID 1159553)
How it was run: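 6 hr compound exposure (DMSO vehicle) of overnight-plated C3RL4 RARE-luc cells at 37 C; luminescence quantified after 30 min RT with luciferase reagent.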

[5] = qHTS assay to identify small molecule antagonists of the retinoic acid receptor (RAR) signaling pathway (AID 1159552; further: nearly all actives have a fitted effect of over 50% in size)
How it was run: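 Antagonism of retinol-induced RARE reporter activity was measured in C3RL4 cells. Exposure to compounds and 1 uM final retinol lasted 6 hr at 37 C, with luminescence as endpoint.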

[6] = qHTS assay to identify small molecule antagonists of the estrogen related receptor (ERR) signaling pathway - cell viability counter screen (AID 1224818); further: series mostly up to about 46 µM
How it was run: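 Compounds dissolved in DMSO were applied to ERR cells seeded at 2,000 per well 6 h earlier. Cell viability followed 17.5 h later via 30-min CellTiter-Fluor fluorescence.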

[7] = qHTS assay to identify small molecule antagonists of the estrogen related receptor signaling pathway with the pleiotropic PPARgamma coactivator (PGC) cell viability counter screen (AID 1224822; further: series mostly up to about 46 µM)
How it was run: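 Counter screen for cell viability: PGC/ERR cells, 6 h pre-incubation after plating, 17.5 h compound exposure at 37 C, fluorescence from CellTiter-Fluor after 30 min.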

[8] = qHTS assay to identify small molecule antagonists of the estrogen related receptor (ERR) signaling pathway (AID 1224819;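 further: luminescence from an ERR-driven luciferase reporter measured with One-Glo reagent; series mostly up to about 46 µM; nearly all actives have a fitted effect of over 50% in size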)
How it was run: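 Compounds dissolved in DMSO were pin-transferred onto ERR cells that had been plated 6 h earlier, and cells were then incubated 18 h at 37 C; signal was luciferase luminescence via One-Glo.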

[9] = qHTS assay to identify small molecule agonists of the estrogen related receptor (ERR) signaling pathway (AID 1224820)
How it was run: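 Luminescence readout (One-Glo, 30 min RT) from NTP-supplied ERR cell line exposed to compounds for 18 h at 37 C. Cells seeded 2,000 per well and pre-incubated 6 h before pin-tool compound transfer.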

[10] = qHTS assay to identify small molecule agonists of the estrogen related receptor signaling pathway with the pleiotropic PPARgamma coactivator (PGC) (AID 1224823)
How it was run: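 Luminescence readout (One-Glo, 30 min RT) from PGC/ERR cell line treated 18 h at 37 C with pin-tool-delivered DMSO compound solutions; cells plated 6 h before dosing. Quantitative HTS format.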

Measured: Potency

Sequence of Retinoic acid receptor RXR-alpha (Homo sapiens) (P19793 whole entry, looked up): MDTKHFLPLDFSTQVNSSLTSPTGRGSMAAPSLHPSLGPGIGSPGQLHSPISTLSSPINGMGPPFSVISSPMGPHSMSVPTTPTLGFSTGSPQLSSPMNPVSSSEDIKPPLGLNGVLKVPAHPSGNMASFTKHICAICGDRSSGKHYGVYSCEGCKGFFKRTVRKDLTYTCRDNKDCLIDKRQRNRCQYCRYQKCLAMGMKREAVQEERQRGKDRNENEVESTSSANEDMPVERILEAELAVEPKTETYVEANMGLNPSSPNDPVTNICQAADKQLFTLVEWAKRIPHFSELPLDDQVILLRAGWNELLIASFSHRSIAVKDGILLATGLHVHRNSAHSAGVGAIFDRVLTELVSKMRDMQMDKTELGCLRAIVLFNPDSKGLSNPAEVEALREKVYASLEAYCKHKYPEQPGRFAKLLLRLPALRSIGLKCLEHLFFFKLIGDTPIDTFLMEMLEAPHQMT

Cc1nc(N)nc(N)n1
inactive: [1] | [2] | [3] | [4]

ClCCCN1CCN(c2cccc(Cl)c2)CC1
inactive: [1] | [2] | [3] | [5] | [4]

CNC(=O)Oc1ccccc1C1OCCO1
inactive: [1] | [2] | [3] | [5] | [4]

Cc1cnc[nH]1
inactive: [1] | [2] | [3] | [5] | [4]

O=C1OC(c2ccc(O)c(S(=O)(=O)O)c2)(c2ccc(O)c(S(=O)(=O)O)c2)c2c(Br)c(Br)c(Br)c(Br)c21
inactive: [1] | [2] | [3] | [5] | [4]

COC(=O)c1ccccc1S(=O)(=O)NC(=O)Nc1nc(C)cc(C)n1
inactive: [1] | [2] | [3] | [4]

O=C(Oc1ccc(Br)cc1)N1CCN2CCC1CC2
inactive: [1] | [2] | [3] | [5] | [4]

Cc1ncc(CNC(=O)N(CCCl)N=O)c(N)n1
inactive: [1] | [2] | [3] | [5] | [4] | [6] | [7]

COc1cccc(C(=O)NN(C(=O)c2cc(C)cc(C)c2)C(C)(C)C)c1C
inactive: [1] | [2] | [3] | [5] | [4]

CCOC(=O)/C=C(C)/C=C/C[C@@H](C)CCCC(C)C
inactive: [1] | [2] | [3] | [4]

C#C[C@]1(O)C=C[C@H]2[C@@H]3CCC4=CC(=O)CC[C@@H]4[C@H]3CC[C@@]21CC
inactive: [1] | [2] | [3] | [4]

CC(Cl)(Cl)[N+](=O)[O-]
inactive: [1] | [2] | [3] | [4]

CCN(CC)C(C)C(=O)c1ccccc1 (centres undefined)
inactive: [1] | [2] | [3] | [5] | [4]

CC(CCc1ccccc1)NC(C)C(O)c1ccc(O)cc1 (centres undefined)
inactive: [1] | [2] | [3] | [6] | [7]

CC(=O)[C@H]1CC[C@H]2[C@@H]3CC[C@H]4C[C@H](O)CC[C@]4(C)[C@H]3C(=O)C[C@]12C
inactive: [6] | [8] | [9] | [7] | [10]

C=C(C)[C@@H]1CC=C(C=O)CC1
inactive: [2] | [3] | [5]

O=C(Nc1ccccc1)c1ccccc1I
inactive: [2] | [3] | [5]

CC1(C)C(=O)NC(=O)NC1=O
inactive: [2] | [3]

CCOC(=O)C(c1c(O)c2ccccc2oc1=O)c1c(O)c2ccccc2oc1=O
inactive: [2] | [3]

O=CNC(N1CCN(C(NC=O)C(Cl)(Cl)Cl)CC1)C(Cl)(Cl)Cl (centres undefined)
inactive: [2] | [3]

Fc1cc(Br)ccc1CBr
inactive: [2] | [3]

Cc1cccc(C#N)c1
inactive: [2] | [3]

CCS(=O)(=O)C(C)(C)S(=O)(=O)CC
inactive: [2] | [3]

CCOC(=O)CP(=O)(OCC)OCC
inactive: [2] | [3]

N#CC(O)c1ccccc1 (centres undefined)
inactive: [2] | [3]

OCCBr
inactive: [2] | [3]

CC(C)COP(=O)(OCC(C)C)OCC(C)C
inactive: [2] | [3]

OCCSCSCCO
inactive: [2] | [3]

CNC(=O)Oc1cccc(C(C)C)c1
inactive: [2] | [3]

CN(C)CCc1ccc(O)cc1
inactive: [2] | [3]

Cc1ncc2n1-c1ccc(Cl)cc1C(c1ccccc1F)=NC2
inactive: [2] | [3]

CCCSC(=O)Cl
inactive: [2] | [3] | [5] | [4]

OC(Cn1cncn1)(c1ccc(F)cc1)c1ccccc1F (centres undefined)
inactive: [2] | [3]

O=C(CCCN1CCC(n2c(=O)[nH]c3ccccc32)CC1)c1ccc(F)cc1
inactive: [2] | [3]

CCC(=O)c1ccccc1
inactive: [2] | [3]

CCOP(=S)(OCC)Oc1cc(-c2ccccc2)on1
inactive: [2] | [3] | [5]

N#CCBr
inactive: [2] | [3]

CCOP(=O)(OCC)OP(=O)(OCC)OCC
inactive: [2] | [3]

CNC(=O)Oc1ccc(N(C)C)c(C)c1
inactive: [2] | [3] | [5] | [4]

CC1=NNC(=O)N(/N=C/c2cccnc2)C1
inactive: [2] | [3] | [5]

CC1CCCCC1NC(=O)Nc1ccccc1 (centres undefined)
inactive: [2] | [3] | [5]

[As]#[In]
inactive: [2] | [3]

C[C@@H]1CN(C2CCC(C#N)(c3ccc(F)cc3)CC2)CC[C@]1(C(=O)O)c1ccccc1 (some centres undefined)
inactive: [2] | [3]

COC(C)(C)C
inactive: [2] | [3] | [5] | [4]

Nc1cnn(-c2ccccc2)c(=O)c1Cl
inactive: [2] | [3]

Nc1cc2c3c(c1)C(c1ccccc1)=N[C@@H](NC(=O)c1cccnc1)C(=O)N3CC2
inactive: [2] | [3]

CCC/C(=N\OCC)C1=C(O)CC(CC(C)SCC)CC1=O (centres undefined)
inactive: [2] | [3]

CC(C(=O)c1ccccc1)N(C)C (centres undefined)
inactive: [2] | [3]

C[C@]1(O)CC[C@H]2[C@@H]3CCC4=CC(=O)CC[C@]4(C)[C@@]3(F)[C@@H](O)C[C@@]21C
inactive: [2] | [3]

O=C(NCO)NCO
inactive: [2] | [3]

N#CCNCC#N
inactive: [2] | [3]

CCNc1nc(NC(C)C)nc(OC)n1
inactive: [2] | [3]

COc1ccc2c(c1OC)CN1CCc3cc4c(cc3C1C2)OCO4 (centres undefined)
inactive: [2] | [3]

COC(=O)c1ccccc1S(=O)(=O)NC(=O)N(C)c1nc(C)nc(OC)n1
inactive: [2] | [3] | [4]

CS(=O)(=O)c1cc(C(F)(F)F)ccc1C(=O)c1cnoc1C1CC1
inactive: [2] | [3] | [4]

ClCC(Cl)(Cl)Cl
inactive: [2] | [3] | [5] | [4]
